Source: PubChem (NMMLSC)
Most compounds without a hit are left out; they make up all but 2.9% or so of the library.
MEKK2 mut-MEK5: signal of MEK5 binding to mutant human MEKK2 PB1 domain | bead flow cytometry, Alexa488-MEK5 binding to MEKK2 mutant | percent response, % at 10 µM | 290,000 compounds, 0.35% hits | AID 1530; in the data active means percent response above about 24%, passing the limit was not always enough
B2AR ag: agonists of human beta-2 adrenergic receptor inducing internalization; response, % (test concentration not listed); P07550; 340,000 compounds, 0.43% hits; Am2.2-beta2AR cells, FAP receptor internalization, flow cytometry;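 active means response above a set limit, near 3 SD of response in nonfluorescent compounds, cut at about 42% in these data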
MEKK2wt PB1 HTS: raises or lowers MEK5 binding to wildtype human MEKK2 PB1 domain; Q9Y2U5; bead flow cytometry, Alexa488-MEK5 binding to MEKK2 WT; actives lie on both sides; binding response (% of control), % at 10 µM; 290,000 compounds, 1.1% hits; AID 1531; in the data active means binding response below about 67% or above about 130%
MEKK3 PB1 HTS: raises or lowers MEK5 binding to the human MEKK3 PB1 domain. bead-based flow cytometry, Alexa488-MEK5 binding to MEKK3; actives lie on both sides; 0 = blocked by unlabeled MEK5, 100 = vehicle. AID 1529. Q99759. binding response (% of control), % at 10 µM. 290,000 compounds, 1.4% hits;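 active means binding response more than 3 SD above or below the average of its plate-row segment, actives on both sides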;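 further: Alexa488 bead fluorescence after subtracting the streptavidin-only scavenger bead signal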
Target sequence (Q99759 whole entry, looked up, the tested form may be a part): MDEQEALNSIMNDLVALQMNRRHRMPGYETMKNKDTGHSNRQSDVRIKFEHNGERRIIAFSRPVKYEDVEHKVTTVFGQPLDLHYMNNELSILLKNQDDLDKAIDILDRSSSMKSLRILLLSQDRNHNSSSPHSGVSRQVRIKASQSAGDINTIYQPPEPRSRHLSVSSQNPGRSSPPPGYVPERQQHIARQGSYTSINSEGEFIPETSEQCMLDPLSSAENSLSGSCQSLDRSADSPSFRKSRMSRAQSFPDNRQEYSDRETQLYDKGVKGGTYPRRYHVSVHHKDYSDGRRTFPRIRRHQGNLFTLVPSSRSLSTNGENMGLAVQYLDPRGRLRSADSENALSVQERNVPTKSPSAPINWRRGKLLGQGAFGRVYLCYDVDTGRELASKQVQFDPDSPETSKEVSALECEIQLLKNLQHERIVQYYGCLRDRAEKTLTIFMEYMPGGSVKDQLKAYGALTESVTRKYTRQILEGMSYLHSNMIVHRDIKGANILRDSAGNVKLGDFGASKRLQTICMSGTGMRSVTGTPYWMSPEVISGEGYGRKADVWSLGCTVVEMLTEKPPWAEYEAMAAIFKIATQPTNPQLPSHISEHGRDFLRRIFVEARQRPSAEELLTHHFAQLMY
GRK2 aptamer HTS: inhibitors of human GRK2 displacing RNA aptamer; P25098; bead flow cytometry, FAM-aptamer displacement from GRK2; inhibition of aptamer binding, % at 10 µM; 330,000 compounds, 0.59% hits;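 active means inhibition of aptamer binding above 40%, roughly 3 SD of noise, on plates passing a quality check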;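 further: median bead fluorescence of bound FAM aptamer so fluorescent compounds give negative values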
Numbers without * were called inactive; x = no result given; [ ] = another dose, or the depositor's remark.

SMILES	MEKK2 mut-MEK5	B2AR ag	MEKK2wt PB1 HTS	MEKK3 PB1 HTS	GRK2 aptamer HTS
CCN(CC)C(=O)[C@H]1C[C@H](CC(=O)NC(C)(C)C)C(=O)N2CCc3c([nH]c4cc(CCC(=O)N(C)C)ccc34)[C@]12C	x	4	x	x	50*
C=CC[C@@H](CC(=O)N[C@H](CO)Cc1ccccc1)C(=O)N[C@@H](COC(=O)[C@@H](CC=C)CC(=O)OC(C)(C)C)Cc1ccccc1	x	-4	x	x	6
Cc1ccc(Oc2c(C(N)=O)cc([N+](=O)[O-])cc2[N+](=O)[O-])cc1	-3	57*	96	94	2
CCCCN(C(=O)C1CCN(C(=O)c2ccccc2C)CC1)c1c(N)n(CC(C)C)c(=O)[nH]c1=O	x	-4	x	x	x
C=CCn1c(SCC(=O)Nc2cccc(S(N)(=O)=O)c2)nc2sc(C)c(C)c2c1=O	x	5	x	x	0
COc1cc(NS(=O)(=O)c2ccc(Nc3nc(-c4ccccc4)cs3)cc2)nc(OC)n1	-1	8	98	111	3
Cc1ccc2c(c1)c1ccc3c(c1n2C)C(=O)C=CC3=O	-18	93*	95	89	x
COc1cc(/C=C2\SC(=S)N(NC(=O)c3ccncc3)C2=O)ccc1O	16	6	-3.0*	93	1
CN(C)C(/C=C/Nc1ccc(Br)cc1)=C(C#N)C#N	8	1	103	103	0
COc1cccc(/C=N/Nc2ncnc3c2[nH]c2ccc(C)cc23)c1OC	-5	52*	96	100	0
COc1ccc(C(C(=O)NC2CCCCC2)N(C(=O)CCl)c2cccc(Cl)c2)cc1 (configuration not stated)	11	42*	109	103	0
Cc1ccc(C)c(N2CCN(CCCNC(=O)CCC(=O)N3CCOc4ccc(Cl)cc43)CC2)c1	16	x	150*	107	0
Cc1cc(NS(=O)(=O)c2ccc(NC(=O)c3cnc(Cl)c(Cl)c3)cc2)nc(C)n1	x	-11	x	x	0
O=C(N/N=C/c1ccc[nH]1)c1cc2ccccc2cc1O	-9	46*	97	98	2
CCN(CC)S(=O)(=O)c1ccc(N2CCN(C)CC2)c(NC(=O)COc2ccc(F)cc2Cl)c1	x	11	x	x	0
COc1ccc(C)cc1NC(=O)Cc1c(C(=O)O)n(C)c2ccccc12	3	1	105	102	0
CCS(=O)(=O)N1CCC(C(=O)Nc2cccc(F)c2)CC1	9	-1	107	105	1
CCC(NC(=O)CCc1c(C)c2cc3c(-c4ccccc4)coc3cc2oc1=O)C(=O)O (configuration not stated)	-3	-1	98	98	0
COc1cc(/C(C)=N/NC(=O)c2cccc(S(=O)(=O)N3CCCC3)c2)cc(OC)c1OC	0	3	103	102	50*
c1cc(N2CCCC2)ccc1C(c1nnnn1C1CCCCC1)N1CCOCC1 (configuration not stated)	2	-1	-5.0*	96	1
CN(C)CCCN(C(=O)c1ccc(S(=O)(=O)N2CCc3ccccc32)cc1)c1nc2ccc(Cl)cc2s1	33*	9	181*	107	0
CCC(=O)N(C)CCc1cc2c(c(OC)c1/C=N/NC(=O)c1ccccc1O)OCO2	1	-7	108	119	83*
Cc1ccc2c(c1)c1c(n2CC(O)CN2CCOCC2)CCCC1 (configuration not stated)	20	x	19*	102	1
CCC1=C[C@H]2CN(C1)Cc1c([nH]c3ccccc13)[C@@](C(=O)OC)(c1cc3c(cc1OC)N(C)[C@H]1[C@@](O)(C(=O)OC)[C@H](OC(C)=O)[C@]4(CC)C=CCN5CC[C@]31[C@@H]54)C2	32*	x	183*	111	x
COc1ccc(NC(=O)/C(Cl)=C(/Cl)S(=O)Cc2ccccc2Cl)cn1 (configuration not stated)	-9	58*	103	103	x
SMILES	MEKK2 mut-MEK5	B2AR ag	MEKK2wt PB1 HTS	MEKK3 PB1 HTS	GRK2 aptamer HTS
CCc1nc2cc([N+](=O)[O-])c([N+](=O)[O-])cc2[nH]1	-2	-5	97	101	0
COc1ccc(C(C(=O)NC2CCCCC2)N(C(=O)CCl)c2ccc(C)cc2)cc1 (configuration not stated)	-1	44*	103	102	1
Cc1[nH][nH]c(=O)c1C(c1cc2c(cc1Br)OCO2)c1c(C)[nH][nH]c1=O	36	8	23*	103	10
Cc1ccc(-n2c(=O)c3cc4c(=O)n(-c5ccc(C)c(C)c5)c(=O)c4c(C(=O)c4ccc(C(=O)O)cc4)c3c2=O)cc1C	-12	8	29*[inhibitor]	48*[inhibitor]	0
O=[N+]([O-])c1ccc(-c2ccc(/C=N/Nc3nc(NCc4ccccc4)nc(N4CCOCC4)n3)o2)cc1	5	-46	14*	99	4
Cc1ccc(NC(=O)CSCC(=O)Nc2ccccc2N2CCCC2)cc1	x	12	x	x	4
CCc1cc(=O)n2c([nH]c3ccccc32)c1C#N	3	13	0.0*	101	0
Cc1ccc(-n2nc3c(c2NC(=O)c2ccco2)CS(=O)(=O)C3)cc1C	6	-9	101	102	2
Cc1cc(C)n(CCCNC(=O)C(C)(C)Oc2ccc(Cl)cc2)n1	x	-4	x	x	1
CCOc1cc(/C=N/NC(=O)c2cccnc2)cc(Br)c1OCC(N)=O	5	-5	108	106	1
COCCn1nnnc1C(c1ccc(OC)cc1)N1CCN(C(=O)c2ccco2)CC1 (configuration not stated)	6	-6	104	104	1
CCc1ccc(-c2cc3c(=O)n(CC(=O)NCCCN4CCC(Cc5ccccc5)CC4)nc(C)n3n2)cc1	29*	16	203*	110	0
COC(=O)c1ccc(=O)c2nc3/c(=C/O)c(O)cc(=O)c3[nH]c12	2	-1	89	86	67*
Cc1nc2cc(NC(=O)N3CCCC3)ccc2n1C	-13	-10	77	90	1
COc1ccc(Br)c(C(=O)NCC2CCCCC2)c1	-1	-8	105	101	2
CC(=O)Oc1ccccc1C(=O)OCCN=C1NS(=O)(=O)c2ccccc21	-2	4	96	97	1
COc1ccccc1-c1cc(C(F)(F)F)nc(S(=O)(=O)CCCC(=O)Nc2cccnc2Cl)n1	-13	12	84	90	x
COc1ccc(C(=O)N2CCC(C(=O)Nc3ccc4c(c3)OCO4)CC2)cc1	-1	2	104	101	0
NS(=O)(=O)c1ccc(NC(=O)CSc2n[nH]c(=O)n2C2CC2)cc1	x	2	x	x	2
